Results from PubChem BioAssay (Tox21).
Inconclusive results are not listed. A number with no mark means an inactive call. The source made the active and inactive calls. The call rests on the fitted dose curve; in most records, active means well fitted cell-killing curve with a large enough effect in the repeat runs; inconclusive means weak or mixed curves, or effect the other way; inactive means no such curve, though single readings can be large or run the other way. Positions of bridges follow the written chain, without caps; N, C: chain ends. Non-standard residues stand in square brackets, D forms with d. Residues, ends and D or L forms follow the SMILES beside them. *: point of attachment. X1 = CC[C@@H](C)[C@@H](N)C1=N[C@H](C(=O)*)CS1; d(aIle) = CC[C@H](C)[C@@H](N)C(=O)O; dOrn = NCCC[C@@H](N)C(=O)O

assay: qHTS assay to identify small molecule antagonists of the glucocorticoid receptor (GR) signaling pathway - cell viability counter screen (AID 720693); details: GR-bla HeLa viability, CellTiter-Glo luminescence, 18 h, with 5 nM dexamethasone present; series mostly up to 58.5 µM; viability change, negative = cytotoxic: at the top concentration; further: nearly all actives have a fitted effect of over 55% in size
Text: National Center for Advancing Translational Sciences [NCATS]
NIH Chemical Genomics Center [NCGC]
U.S. Environmental Protection Agency [EPA]
National Institutes of Environmental Health Sciences [NIEHS]
National Toxicology Program [NTP]
U.S. Food and Drug Administration [FDA]
The Glucocorticoid receptor (GR) is one of the members of the nuclear receptor family of ligand-dependent transcription factors. GR plays a critical role in carbohydrate, protein and lipid metabolisms and programmed cell death. CellSensor GR-bla HeLa cell line (Invitrogen) contains a beta-lactamase reporter gene under the control of the glucocorticoid response element stably integrated into HeLa cells, a cervical cancer cell line that expresses glucocorticoid receptor. The activation of the reporter gene under culture conditions can be detected by fluorescence intensity. This cell line has been used to screen the Tox21 10K compound library and to identify the compounds that inhibit the GR signaling. The cytotoxicity of the Tox21 compound library against the GR-bla HeLa cell line was tested in parallel by measuring the cell viability using CellTiter-Glo assay in the same wells.
Tox21 Assay Protocol Summary:
The GR-bla HeLa cells were dispensed at 1500 cells/5 ul/well in 1536-well black wall/clear bottom plates using a Multidrop Combi (ThermoFisher Scientific, Waltham, MA) dispenser. After the assay plates were incubated at a 37 C/5% CO2 incubator for 4 hours, 23 nL of compounds dissolved in DMSO, positive controls or DMSO only was transferred to the assay plate by a pintool station (Kalypsys, San Diego, CA), followed by addition of 1 uL of dexamethasone (5 nM, final concentration in the well). The plates were incubated at 37 C for 18 hours. After 1 uL of LiveBLAzerTM B/G FRET substrate was added using a Flying Reagent Dispenser (Aurora Discovery, San Diego, CA), the plates were incubated at room temperature (RT) for 2 hours, and fluorescence intensity was measured by an Envision plate reader (PerkinElmer, Shelton, CT). After measurement of bla assay, 3 ul CellTiter-Glo (Promega, Madison, WI) was added to measure the cytotoxicity and the plates were then incubated at RT for 30 min. The luminescence was measured using a ViewLux (Perkin Elmer) plate reader.
On the % scale 0 is the no-effect control and ±100 the full control effect; potency means the concentration at half of the fitted maximal effect.

Structure (SMILES)	viability change, negative = cytotoxic	Potency
O=C(O)c1ccc(NC2OC[C@@H](O)[C@H](O)[C@H]2O)cc1 (stereo not given in full)	5.31%	–
CC(C)(S)C(=O)N[C@@H](CS)C(=O)O	–	inactive
CC1(C)S[C@@H]2[C@H](NC(=O)[C@@H](NC(=O)N3CCNC3=O)c3ccccc3)C(=O)N2[C@H]1C(=O)O	-1.09% [at 27 µM]	–
CN[C@H](CC(C)C)C(=O)N[C@H]1C(=O)N[C@@H](CC(N)=O)C(=O)N[C@H]2C(=O)N[C@H]3C(=O)N[C@H](C(=O)N[C@@H](C(=O)O)c4cc(O)cc(O)c4-c4cc3ccc4O)[C@H](O)c3ccc(c(Cl)c3)Oc3cc2cc(c3O[C@@H]2O[C@H](CO)[C@@H](O)[C@H](O)[C@H]2O[C@H]2C[C@](C)(N)C(O)[C@H](C)O2)Oc2ccc(cc2Cl)[C@H]1O (stereo not given in full)	–	inactive
COc1c(O)cc2c(c1O)[C@@H]1O[C@H](CO)[C@@H](O)[C@H](O)[C@H]1OC2=O	-3.43% [at 27 µM]	–
CC(=O)Nc1ccc(OC(C)=O)cc1	3.01%	–
CCOc1cc(CC(=O)N[C@@H](CC(C)C)c2ccccc2N2CCCCC2)ccc1C(=O)O	-12.7% [at 27 µM]	–
CNC(=O)C[C@@H](N)C(=O)N[C@@H](C(=O)N[C@@H]1C(=O)N2[C@@H]1SC(C)(C)[C@@H]2C(=O)O)c1ccc(O)cc1	8.68%	–
C/C(=C\C(=O)OCCCCCCCCC(=O)O)C[C@@H]1OC[C@H](C[C@@H]2O[C@H]2[C@@H](C)[C@H](C)O)[C@@H](O)[C@H]1O	5.09%	–
CCCCCCCCCC[N+](C)(CCCCCCCCCC)CCC[Si](OC)(OC)OC	17.3%	–
OCl	7.44%	–
CN1CCN(CCCN2c3ccccc3Sc3ccc(Cl)cc32)CC1	–	23.9 µM (active)
CCN(CC)CCn1c(=O)c(Cc2ccc(OC)cc2)nc2ccccc21	-1.15%	–
C[S+](C)CCC(N)C(=O)O (stereo not given)	-4.87%	–
Nc1c(CC(=O)O)cccc1C(=O)c1ccccc1	–	inactive
CN(C/C=C/c1ccccc1)Cc1cccc2ccccc12	0.58%	–
CC[C@@]1([C@@H]2O[C@@H]([C@H]3O[C@@](O)(CO)[C@H](C)C[C@@H]3C)C[C@@H]2C)CC[C@H]([C@]2(C)CC[C@]3(C[C@H](O)[C@@H](C)[C@@H]([C@@H](C)[C@@H](OC)[C@H](C)C(=O)O)O3)O2)O1 (stereo in doubt)	-5.34%	–
CCN1CCCC1CNC(=O)c1cc(S(=O)(=O)CC)ccc1OC (stereo not given)	–	inactive
Nc1nc(NC2CC2)c2ncn([C@@H]3C=C[C@@H](CO)C3)c2n1	13.8%	–
Cc1cc(F)ccc1-c1cc(N2CC[C@@H](O)[C@H]2CO)ncc1N(C)C(=O)C(C)(C)c1cc(C(F)(F)F)cc(C(F)(F)F)c1	–	17.1 µM (active)

Structure (SMILES)	viability change, negative = cytotoxic	Potency
C[C@H](Cc1ccc(O)c(O)c1)[C@@H](C)Cc1ccc(O)c(O)c1	-19%	–
C(=C\c1ccncc1)/c1ccccc1	–	inactive
CCCCCCCC/C=C\CCCCCCCC(=O)N(CCO)CCO	–	48.8 µM (active)
NCC[C@H](O)C(=O)N[C@@H]1C[C@H](N)[C@@H](O[C@H]2O[C@H](CN)CC[C@H]2N)[C@H](O)[C@H]1O[C@H]1O[C@H](CO)[C@@H](O)[C@H](N)[C@H]1O	7.85%	–
C=CCN1C(=O)C(CC(C)C)NC1=S (stereo not given)	–	inactive
N=C(N)c1ccc(/C=C/c2ccc(C(=N)N)cc2O)cc1	1.92%	–
O=P(O)(O)C(O)(Cn1ccnc1)P(=O)(O)O	16.6%	–
N=C(N)n1cccn1	-0.829%	–
CC[C@@H](C)[C@@H](N)C1=N[C@H](C(=O)N[C@@H](CC(C)C)C(=O)N[C@@H](CCC(=O)O)C(=O)N[C@@H](C(=O)N[C@@H]2CCCCNC(=O)[C@@H](CC(N)=O)NC(=O)[C@@H](CC(=O)O)NC(=O)[C@@H](Cc3cnc[nH]3)NC(=O)[C@@H](Cc3ccccc3)NC(=O)[C@@H]([C@H](C)CC)NC(=O)[C@@H](CCCN)NC2=O)[C@@H](C)CC)CS1 (X1-LE[d(aIle)][dK][dOrn][dI][dF][dH][dD][dN]; lactam 4-C)	–	inactive
CC(=O)N[C@@H](C=O)[C@H](O)[C@H](O)[C@@H](O)CO	–	inactive
Cc1cc(-c2ccc(N=Nc3ccc4c(S(=O)(=O)O)cc(S(=O)(=O)O)c(N)c4c3O)c(C)c2)ccc1N=Nc1ccc2c(S(=O)(=O)O)cc(S(=O)(=O)O)c(N)c2c1O	–	inactive
CCCC(CCC)C(=O)OC1C[C@H]2CC[C@@H](C1)[N+]2(C)C (stereo not given in full)	–	inactive
CC1CCCC(C)N1NC(=O)c1ccc(Cl)c(S(N)(=O)=O)c1 (stereo not given)	6.23% [at 27 µM]	–
CC1(C)CCC(NC(=O)[C@@H](N)CCC(=O)O)CC1	-0.949%	–
CN(C)CCC(O)(c1ccccc1)c1ccccc1Cl (stereo not given)	0%	–
FC(F)(F)COCC(F)(F)F	-7.1%	–
NC[C@H]1O[C@H](O[C@H]2[C@H](O)[C@@H](O[C@H]3O[C@H](CO)[C@@H](O)[C@H](N)[C@H]3O)[C@H](N)C[C@@H]2N)[C@H](N)C[C@@H]1O	10.2% [at 27 µM]	–
O=C(O)/C=C/C(O)c1ccc(Cl)cc1 (stereo not given)	0.0382%	–
O=C(O)Cc1nn(Cc2ccc(Br)cc2F)c(=O)c2ccccc12	3.68%	–
CC1CCCCN1CCCOC(=O)c1ccccc1 (stereo not given)	13.2%	–
